Experiment in all cases: DAPPL (digital affinity profiling via proximity ligation, sequencing); 10 mM Tris-HCl pH 7.5, 50 mM NaCl, 1 mM DTT, 4% glycerol, room temperature, 30 min; GST-TFs on glutathione beads, 16-mer random dsDNA library, 0.1% formaldehyde crosslink after washing; high values mean tight binding
The target of one assay is T1, FEV (Homo sapiens, UniProt Q99581 1-238).
T1 sequence: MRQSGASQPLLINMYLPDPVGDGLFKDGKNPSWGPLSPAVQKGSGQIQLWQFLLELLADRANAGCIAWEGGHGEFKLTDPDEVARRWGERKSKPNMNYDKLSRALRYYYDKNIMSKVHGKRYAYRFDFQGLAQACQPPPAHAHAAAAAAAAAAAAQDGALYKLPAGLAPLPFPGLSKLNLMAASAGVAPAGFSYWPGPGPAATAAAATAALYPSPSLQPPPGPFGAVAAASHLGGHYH
The conditions noted are these: protein: recombinant; tags: N-terminal GST; dsDNA, one strand shown. Put shortly: (§1)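 Human transcription factors fused to GST were expressed in yeast, captured on glutathione beads, given DNA barcodes and pooled with a GST-only negative control. Pools were incubated with 200 nmole of a 16-mer random double-stranded DNA library in Tris/NaCl/DTT/glycerol buffer at room temperature for 30 min. They were then washed, crosslinked with 0.1% formaldehyde, proximity-ligated (BsaI/T4 ligase, 1 h, 37 °C), PCR-amplified and sequenced on an Illumina NextSeq500. Binding signal is each 6-mer's read frequency for a factor divided by its frequency for the GST control.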

Another assay deals with ETV5 (Homo sapiens, UniProt P41161 1-510). To be noted: protein: recombinant; tags: N-terminal GST; dsDNA, one strand shown. Put shortly: as §1
A further assay deals with HSF1 (Homo sapiens, UniProt Q00613 1-529). The conditions noted are these: protein: recombinant; tags: N-terminal GST; chain copies: 3; dsDNA, one strand shown. Summed up: as §1
The target in the next assay is T2, SPIC (Homo sapiens, UniProt Q8N5J4 1-248).
T2 sequence: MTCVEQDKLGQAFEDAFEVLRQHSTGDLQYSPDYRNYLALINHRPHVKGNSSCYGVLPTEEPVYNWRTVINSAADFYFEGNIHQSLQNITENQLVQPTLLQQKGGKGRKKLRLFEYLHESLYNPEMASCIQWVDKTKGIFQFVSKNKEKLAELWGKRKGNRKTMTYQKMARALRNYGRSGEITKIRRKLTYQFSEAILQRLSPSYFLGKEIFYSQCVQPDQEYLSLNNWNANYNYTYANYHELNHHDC
The conditions noted are these: protein: recombinant; tags: N-terminal GST; dsDNA, one strand shown. Put shortly: as §1

Another assay deals with ELF4 (Homo sapiens, UniProt Q99607 1-663). To be noted: protein: recombinant; tags: N-terminal GST; dsDNA, one strand shown. Put shortly:
as §1

For a further assay, the target named is T3, ELK4 (Homo sapiens, UniProt P28324-2 1-405).
T3 sequence: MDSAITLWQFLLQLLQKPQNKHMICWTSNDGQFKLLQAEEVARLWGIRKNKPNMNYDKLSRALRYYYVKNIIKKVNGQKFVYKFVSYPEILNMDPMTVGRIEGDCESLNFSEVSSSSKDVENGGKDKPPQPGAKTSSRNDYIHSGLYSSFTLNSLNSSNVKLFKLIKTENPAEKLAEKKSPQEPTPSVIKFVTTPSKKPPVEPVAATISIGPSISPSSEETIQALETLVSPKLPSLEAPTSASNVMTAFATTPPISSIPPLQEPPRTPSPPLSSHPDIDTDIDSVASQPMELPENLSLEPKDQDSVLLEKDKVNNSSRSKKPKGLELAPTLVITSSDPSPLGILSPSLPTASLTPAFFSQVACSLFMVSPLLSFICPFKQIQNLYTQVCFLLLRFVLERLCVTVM
To be noted: protein: recombinant; tags: N-terminal GST; dsDNA, one strand shown. Summed up: as §1

The next assay concerns the target T4, ETV2 (Homo sapiens, UniProt O00321 1-342).
T4 sequence: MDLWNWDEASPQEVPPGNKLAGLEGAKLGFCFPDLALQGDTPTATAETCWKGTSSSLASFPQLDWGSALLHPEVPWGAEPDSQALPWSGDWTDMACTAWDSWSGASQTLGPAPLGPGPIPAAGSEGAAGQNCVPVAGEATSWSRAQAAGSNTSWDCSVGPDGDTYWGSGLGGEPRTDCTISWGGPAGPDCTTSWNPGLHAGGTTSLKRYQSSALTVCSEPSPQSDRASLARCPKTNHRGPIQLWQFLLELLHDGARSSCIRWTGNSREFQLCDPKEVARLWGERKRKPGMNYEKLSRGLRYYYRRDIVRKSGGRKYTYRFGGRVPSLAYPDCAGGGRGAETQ
To be noted: protein: recombinant; tags: N-terminal GST; dsDNA, one strand shown. Summed up:
as §1

The target of the next assay is T5, ELF3 (Homo sapiens, UniProt P78545 1-371).
T5 sequence: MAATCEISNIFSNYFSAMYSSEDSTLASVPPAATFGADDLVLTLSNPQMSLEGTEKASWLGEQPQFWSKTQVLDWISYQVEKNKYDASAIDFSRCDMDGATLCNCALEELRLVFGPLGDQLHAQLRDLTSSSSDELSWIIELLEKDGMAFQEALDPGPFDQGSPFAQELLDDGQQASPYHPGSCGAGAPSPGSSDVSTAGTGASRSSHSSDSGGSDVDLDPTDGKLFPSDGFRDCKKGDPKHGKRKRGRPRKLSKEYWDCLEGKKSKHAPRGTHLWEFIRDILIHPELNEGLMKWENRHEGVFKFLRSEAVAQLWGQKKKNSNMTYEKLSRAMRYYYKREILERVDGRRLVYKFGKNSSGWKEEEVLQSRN
To be noted: protein: recombinant; tags: N-terminal GST; dsDNA, one strand shown. Summed up:
as §1

A further assay deals with CRX (Homo sapiens, UniProt O43186 1-299). To be noted: protein: recombinant; tags: N-terminal GST; dsDNA, one strand shown. Summed up:
as §1

Another assay concerns the target ETV1 (Homo sapiens, UniProt P50549 1-477). The conditions noted are these: protein: recombinant; tags: N-terminal GST; dsDNA, one strand shown. Summed up:
as §1

ETV1, sequence (P50549 whole entry): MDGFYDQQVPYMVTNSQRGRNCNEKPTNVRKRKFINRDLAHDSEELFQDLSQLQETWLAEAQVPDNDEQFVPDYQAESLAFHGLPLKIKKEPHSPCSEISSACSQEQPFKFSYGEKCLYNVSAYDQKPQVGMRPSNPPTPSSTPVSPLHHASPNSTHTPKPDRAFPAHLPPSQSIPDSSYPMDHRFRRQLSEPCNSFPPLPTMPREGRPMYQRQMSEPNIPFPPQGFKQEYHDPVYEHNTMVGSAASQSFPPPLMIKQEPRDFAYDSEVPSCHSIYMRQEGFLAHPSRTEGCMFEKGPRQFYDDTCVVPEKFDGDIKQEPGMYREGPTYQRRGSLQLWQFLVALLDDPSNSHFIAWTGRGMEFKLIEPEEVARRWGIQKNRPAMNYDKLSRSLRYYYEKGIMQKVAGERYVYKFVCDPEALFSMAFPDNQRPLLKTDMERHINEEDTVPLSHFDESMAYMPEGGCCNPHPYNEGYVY
HSF1, sequence (Q00613 whole entry): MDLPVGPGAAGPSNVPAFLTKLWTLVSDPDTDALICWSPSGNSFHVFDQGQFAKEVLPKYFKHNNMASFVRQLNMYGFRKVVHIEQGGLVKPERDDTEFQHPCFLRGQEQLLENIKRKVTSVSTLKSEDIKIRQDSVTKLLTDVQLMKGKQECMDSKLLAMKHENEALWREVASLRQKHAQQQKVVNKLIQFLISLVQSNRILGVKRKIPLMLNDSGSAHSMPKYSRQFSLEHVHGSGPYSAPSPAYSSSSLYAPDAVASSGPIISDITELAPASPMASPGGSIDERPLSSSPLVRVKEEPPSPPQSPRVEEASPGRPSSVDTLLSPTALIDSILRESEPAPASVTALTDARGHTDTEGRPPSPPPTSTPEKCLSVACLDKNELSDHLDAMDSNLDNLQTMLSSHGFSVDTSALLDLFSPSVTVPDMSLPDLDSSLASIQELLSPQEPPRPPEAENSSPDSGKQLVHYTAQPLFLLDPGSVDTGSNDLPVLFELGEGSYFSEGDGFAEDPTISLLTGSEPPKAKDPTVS
ETV5, sequence (P41161 whole entry): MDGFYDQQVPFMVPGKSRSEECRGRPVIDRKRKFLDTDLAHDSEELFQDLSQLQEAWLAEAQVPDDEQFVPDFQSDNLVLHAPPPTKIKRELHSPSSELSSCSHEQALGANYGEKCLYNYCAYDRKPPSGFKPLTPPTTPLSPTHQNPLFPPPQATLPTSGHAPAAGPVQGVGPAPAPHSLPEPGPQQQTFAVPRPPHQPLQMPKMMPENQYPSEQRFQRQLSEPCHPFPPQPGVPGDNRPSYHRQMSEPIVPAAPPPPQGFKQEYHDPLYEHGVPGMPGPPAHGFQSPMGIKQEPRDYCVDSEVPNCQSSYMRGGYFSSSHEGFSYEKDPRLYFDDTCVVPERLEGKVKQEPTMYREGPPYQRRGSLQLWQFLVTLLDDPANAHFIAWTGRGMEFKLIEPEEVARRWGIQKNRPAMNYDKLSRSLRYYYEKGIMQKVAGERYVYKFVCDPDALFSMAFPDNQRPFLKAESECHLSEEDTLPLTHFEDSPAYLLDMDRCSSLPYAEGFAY
ELF4, sequence (Q99607 whole entry): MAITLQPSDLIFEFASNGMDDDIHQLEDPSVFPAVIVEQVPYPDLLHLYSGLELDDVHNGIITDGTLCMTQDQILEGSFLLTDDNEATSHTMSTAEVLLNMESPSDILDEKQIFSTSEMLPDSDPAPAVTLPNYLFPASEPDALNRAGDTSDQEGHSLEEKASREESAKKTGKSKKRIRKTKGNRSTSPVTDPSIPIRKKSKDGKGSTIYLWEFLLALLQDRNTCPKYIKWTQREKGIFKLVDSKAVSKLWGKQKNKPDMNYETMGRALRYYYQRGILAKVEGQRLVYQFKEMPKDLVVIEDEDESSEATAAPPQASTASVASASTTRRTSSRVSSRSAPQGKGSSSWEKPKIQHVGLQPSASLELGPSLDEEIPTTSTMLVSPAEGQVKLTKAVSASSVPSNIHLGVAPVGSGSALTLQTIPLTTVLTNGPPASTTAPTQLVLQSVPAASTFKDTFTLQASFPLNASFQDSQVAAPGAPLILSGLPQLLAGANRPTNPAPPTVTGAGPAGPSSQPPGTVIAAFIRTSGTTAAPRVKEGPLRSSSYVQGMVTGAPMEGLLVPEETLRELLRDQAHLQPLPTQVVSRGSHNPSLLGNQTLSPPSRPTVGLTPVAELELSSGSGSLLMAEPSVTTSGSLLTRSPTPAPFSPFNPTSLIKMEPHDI
CRX, sequence (O43186 whole entry): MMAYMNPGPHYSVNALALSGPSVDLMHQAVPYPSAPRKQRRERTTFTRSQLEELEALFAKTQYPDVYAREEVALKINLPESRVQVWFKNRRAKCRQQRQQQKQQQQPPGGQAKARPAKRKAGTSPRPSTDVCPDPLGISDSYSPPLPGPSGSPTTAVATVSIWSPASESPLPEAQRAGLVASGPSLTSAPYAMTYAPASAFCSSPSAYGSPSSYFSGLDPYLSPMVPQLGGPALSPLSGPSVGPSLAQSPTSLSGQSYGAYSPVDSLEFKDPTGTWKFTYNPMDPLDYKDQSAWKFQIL

As for TCTTGG, the binding signal was 1.3 fold enrichment (6-mer frequency, TF over GST control) in the assay with FEV; 1.32 fold enrichment (6-mer frequency, TF over GST control) with ETV5; 1.39 fold enrichment (6-mer frequency, TF over GST control) with HSF1; 1.47 fold enrichment (6-mer frequency, TF over GST control) with SPIC; 1.39 fold enrichment (6-mer frequency, TF over GST control) in the assay with ELF4; 1.41 fold enrichment (6-mer frequency, TF over GST control) with ELK4. Moreover, the binding signal with ETV2 was 1.22 fold enrichment (6-mer frequency, TF over GST control); in the assay with ELF3, 1.41 fold enrichment (6-mer frequency, TF over GST control); with CRX it was 1.32 fold enrichment (6-mer frequency, TF over GST control); with ETV1, 1.23 fold enrichment (6-mer frequency, TF over GST control).

With TGGCTC, the binding signal with FEV is 1.39 fold enrichment (6-mer frequency, TF over GST control); in the assay with ETV5 it was 1.3 fold enrichment (6-mer frequency, TF over GST control); in the assay with HSF1, 1.36 fold enrichment (6-mer frequency, TF over GST control); with SPIC, 1.46 fold enrichment (6-mer frequency, TF over GST control); with ELF4 it was 1.35 fold enrichment (6-mer frequency, TF over GST control); with ELK4 it was 1.5 fold enrichment (6-mer frequency, TF over GST control). Also, the binding signal was 1.61 fold enrichment (6-mer frequency, TF over GST control) with ETV2; 1.44 fold enrichment (6-mer frequency, TF over GST control) with ELF3; 1.3 fold enrichment (6-mer frequency, TF over GST control) with CRX; 1.42 fold enrichment (6-mer frequency, TF over GST control) in the assay with ETV1.

Regarding ATTTAA, the binding signal is 1.14 fold enrichment (6-mer frequency, TF over GST control) with FEV; 1.24 fold enrichment (6-mer frequency, TF over GST control) with ETV5; 1.62 fold enrichment (6-mer frequency, TF over GST control) in the assay with HSF1; 1.22 fold enrichment (6-mer frequency, TF over GST control) with SPIC; 1.13 fold enrichment (6-mer frequency, TF over GST control) in the assay with ELF4; 1.18 fold enrichment (6-mer frequency, TF over GST control) in the assay with ELK4. Besides, the binding signal in the assay with ETV2 is 1.17 fold enrichment (6-mer frequency, TF over GST control); with ELF3 it was 1.11 fold enrichment (6-mer frequency, TF over GST control); with CRX, 2.38 fold enrichment (6-mer frequency, TF over GST control); with ETV1, 1.14 fold enrichment (6-mer frequency, TF over GST control).

As for AGCTAT, the binding signal with FEV was 1.16 fold enrichment (6-mer frequency, TF over GST control); with ETV5, 1.16 fold enrichment (6-mer frequency, TF over GST control); in the assay with HSF1, 1.12 fold enrichment (6-mer frequency, TF over GST control); with SPIC it was 1.15 fold enrichment (6-mer frequency, TF over GST control); with ELF4, 1.15 fold enrichment (6-mer frequency, TF over GST control); with ELK4, 1.27 fold enrichment (6-mer frequency, TF over GST control). In addition, the binding signal in the assay with ETV2 is 1.2 fold enrichment (6-mer frequency, TF over GST control); in the assay with ELF3, 1.2 fold enrichment (6-mer frequency, TF over GST control); with CRX it was 1.27 fold enrichment (6-mer frequency, TF over GST control); with ETV1 it was 1.2 fold enrichment (6-mer frequency, TF over GST control).

Turning to CCCAAT, the binding signal with FEV was 1.27 fold enrichment (6-mer frequency, TF over GST control); in the assay with ETV5, 1.34 fold enrichment (6-mer frequency, TF over GST control); with HSF1, 1.1 fold enrichment (6-mer frequency, TF over GST control); with SPIC, 1.27 fold enrichment (6-mer frequency, TF over GST control); with ELF4 it was 1.32 fold enrichment (6-mer frequency, TF over GST control); with ELK4 it was 1.24 fold enrichment (6-mer frequency, TF over GST control). Moreover, the binding signal with ETV2 was 1.3 fold enrichment (6-mer frequency, TF over GST control); with ELF3 it was 1.32 fold enrichment (6-mer frequency, TF over GST control); in the assay with CRX, 1.19 fold enrichment (6-mer frequency, TF over GST control); with ETV1, 1.19 fold enrichment (6-mer frequency, TF over GST control).

On to TGAACA, for which the binding signal with FEV is 1.21 fold enrichment (6-mer frequency, TF over GST control); in the assay with ETV5, 1.2 fold enrichment (6-mer frequency, TF over GST control); in the assay with HSF1, 1.18 fold enrichment (6-mer frequency, TF over GST control); in the assay with SPIC, 1.29 fold enrichment (6-mer frequency, TF over GST control); in the assay with ELF4 it was 1.24 fold enrichment (6-mer frequency, TF over GST control); in the assay with ELK4 it was 1.4 fold enrichment (6-mer frequency, TF over GST control). In addition, the binding signal with ETV2 is 1.27 fold enrichment (6-mer frequency, TF over GST control); in the assay with ELF3 it was 1.3 fold enrichment (6-mer frequency, TF over GST control); in the assay with CRX, 1.06 fold enrichment (6-mer frequency, TF over GST control); with ETV1, 1.27 fold enrichment (6-mer frequency, TF over GST control).

Turning to AACTCA, the binding signal was 1.26 fold enrichment (6-mer frequency, TF over GST control) with FEV; 1.25 fold enrichment (6-mer frequency, TF over GST control) with ETV5; 1.14 fold enrichment (6-mer frequency, TF over GST control) with HSF1; 1.2 fold enrichment (6-mer frequency, TF over GST control) with SPIC; 1.27 fold enrichment (6-mer frequency, TF over GST control) with ELF4; 1.21 fold enrichment (6-mer frequency, TF over GST control) with ELK4. The binding signal with ETV2 is 1.22 fold enrichment (6-mer frequency, TF over GST control); with ELF3, 1.15 fold enrichment (6-mer frequency, TF over GST control); with CRX, 1.12 fold enrichment (6-mer frequency, TF over GST control); in the assay with ETV1 it was 1.24 fold enrichment (6-mer frequency, TF over GST control).

The values above are taken from PMC7862700, “An all-to-all approach to the identification of sequence-specific readers for epigenetic DNA modifications on cytosine”.
